Data on 91 compounds can be found in PubChem BioAssay AID1662 (Broad Institute, 2009).

One may read the inhibition as the change of the read-out against control, counted positive when it falls.

The whole screen tested about 300,000 compounds, of which about 4,000 (1.3%) were called active. This excerpt belongs to a sample that is enriched for actives. Values without a mark were called inactive.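 Rule for the calls: active = mean replicate score, as percent of positive control median, at least 50; inconclusive = mean below 50 but one replicate at or above 50; inactive = mean and every replicate below 50.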

The nature of this assay: kanamycin survival loss of SKKanGAS strain – BacTiter-Glo luminescence, streptokinase expression inhibitor project, primary screen (AID 1662).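 Note: strain carries kanamycin resistance gene driven by streptokinase promoter and grows in 40 µg/ml kanamycin; loss of luminescence reflects streptokinase promoter inhibition or plain growth inhibition; 0% = median of DMSO wells and 100% = positive control at its reference dose.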 The following applies: S. pyogenes SKKanGAS, kanamycin growth, 6 h, at 7.5 µM, active compounds read high.
For the compound `CCCCCCCCCCCCN1[C@@H](CC(C)=O)c2cc(F)cc(F)c2S1(=O)=O`, the inhibition was 18.6%. As to `CCN(CC)S(=O)(=O)c1ccc(N(C)Cc2ccc(C(F)(F)F)cc2)nc1`, the inhibition is -5.95%. `OC(CNCCc1ccc(Cl)cc1Cl)COc1ccccc1` (stereo unspecified): the inhibition was 8.35%. `COc1cc2cc(C(=O)N/N=C/c3cccc(OC)c3OC)[nH]c2cc1OC`: the inhibition is 2.92%. Turning to `FC(F)(F)c1cc(-c2ccco2)nc(NCc2ccc(Cl)cc2)n1`, the inhibition was 65.4% (active). For `CN(C)c1ccc(-n2cccc2/C=N/n2cnnc2)cc1`, the inhibition was 0.00128%. Consider `O=C(Nc1cccc(C(F)(F)F)c1)c1ccc(N2CCNCC2)c([N+](=O)[O-])c1`, for which the inhibition was -0.102%. For `CN(c1ccccc1)S(=O)(=O)c1ccc(Cl)c(C(=O)NCCc2c[nH]c3ccccc23)c1`, the inhibition is 4.79%.

For `O=C(COC(=O)CNS(=O)(=O)c1ccc(F)c(F)c1F)NC1CCCC1`, the inhibition is 2.52%. For the compound `O=C(NC(=S)Nc1ccc(NC(=O)c2cccs2)cc1)c1ccc([N+](=O)[O-])cc1`, the inhibition was 6.3%. Consider `COC(=O)c1cc(-c2cccs2)nc2ccccc12`, for which the inhibition was -7.36%.

Turning to `CN(C)/N=C/c1cc(Cl)cc([N+](=O)[O-])c1O`, the inhibition is 0.131%. Turning to `O=C(CN1C(=O)S/C(=C\c2ccccc2F)C1=O)NCCCn1ccnc1`, the inhibition was 2.35%.

For the compound `O=C(OCC(=O)c1c[nH]c2ccccc12)c1cccc(O)c1`, the inhibition was -11.7%. Regarding `CC(=O)NC(=S)Nc1ccc(NC(=S)NC(=O)c2ccc([N+](=O)[O-])cc2)cc1`, the inhibition was 60.3% (active). For the compound `Cc1ccc2nnn(Cc3cccc(C(C)(C)C)c3O)c2c1`, the inhibition was 11.4%.

Take `CCOC(=O)c1ccc(Nc2cc3ccccc3c(=O)[nH]2)cc1`: the inhibition is 3.57%. With `N#C/C(=C(/O)Cc1cccc2ccccc12)c1nc2ccccc2s1` the figure was 79.1% (active); with `O=C(Nc1ccc(F)cc1)c1ccc(S(=O)(=O)NCc2cccnc2)cc1`, -0.655%; with `CC1CCN(c2ccc(-c3ccc(NC(=O)c4ccco4)cc3)nn2)CC1`, 70% (active). With `CC(=O)N1CCOc2ccc(S(=O)(=O)N3CCN(c4cccc(C(F)(F)F)c4)CC3)cc21` the figure was 2.46%; with `O=C(O)c1cccnc1Sc1ncnc2sc3c(c12)CCC3`, -1.33%; with `CCOCCCNC(=O)C(NC(=O)c1ccc(=O)[nH]c1)c1ccc(Cl)cc1` (stereo unspecified), -3.58%. For the compound `O=C1c2ccccc2C2=Nc3ccccc3SC(c3ccccc3F)C12` (stereo unspecified), the inhibition is 52.9% (active). Turning to `Cc1cc(C)cc(C(=O)NC2C(=O)N3C(C(=O)O)=C(CSc4nnc(C)s4)CSC23)c1` (stereo unspecified), the inhibition is 96.4% (active). On to `O=C(N/N=C/c1ccccc1O)C1CCCC1`, for which the inhibition was 73.1% (active). Turning to `CC1CCN(C(NC(=O)c2ccco2)C(=O)c2ccccc2)CC1` (stereo unspecified), the inhibition was -2.13%. For `COc1ccc2[nH]c(=O)c(CNc3ccc(C)c(C)c3)cc2c1`, the inhibition was 26.7%.

As to `Cn1c(NC(=O)c2ccccc2)nc2ccccc21`, the inhibition was 51.2% (active).

As for `CCc1noc(C)c1C(=O)Nc1nc2ccc(OC)cc2s1`, the inhibition is -6.51%.

Take `CCOC(=O)c1cnc(Nc2nc3ccccc3o2)nc1CSC(=S)N1CCCCC1`: the inhibition was 30.1%. Turning to `O=C(Cc1csc(Nc2nc(=S)[nH]c3ccccc23)n1)NCCCN1CCN(c2cccc(Cl)c2)CC1`, the inhibition is 67.8% (active). With `O=C(NCCCN1CCOCC1)c1cc(-c2ccccc2F)no1` the figure was 26.3%; with `O=C(CCc1nnc2ccc(NCc3ccco3)nn12)Nc1cc(F)ccc1F`, -0.213%. For `CCOCC(=O)Nc1ncc(S(=O)(=O)c2ccc([N+](=O)[O-])cc2)s1`, the inhibition is -0.334%. For the compound `CN(Cc1ccccc1)C(=O)c1ccc(NC2=NC3CS(=O)(=O)CC3S2)cc1` (stereo unspecified), the inhibition is -1.29%. Consider `CCN(CC)C(=O)CS(=O)CC(=O)Nc1cc(OCCOC)c(Cl)cc1Cl` (stereo unspecified), for which the inhibition is 0.17%. As for `Cc1ccc(C(CNC(=O)Nc2cccc(C)c2)N2CCN(C)CC2)cc1` (stereo unspecified), the inhibition is -5.31%. For the compound `Cc1ccc(-c2nc3ccccc3[nH]2)cc1NC(=O)c1sc2ccccc2c1Cl`, the inhibition was 4.45%. For the compound `CCc1c(O)cc2n(c1=O)-c1ccccc1C2(C)C`, the inhibition is 17.4%. For `O=C(COC(=O)c1ccccc1)Nc1ccccc1Sc1ccccc1`, the inhibition is 58.2% (active). Regarding `COc1ccc(C(=O)Nc2ccc(C3(C#N)CCCC3)cc2)cc1OC`, the inhibition was 0.181%.

`COc1ccc(C(=O)NC(=S)NNC(=O)CCc2ccccc2)cc1`: the inhibition was 9.14%. `COc1cnc(-c2ccccn2)nc1Oc1ccc(C(C)(C)C)cc1`: the inhibition was 78.3% (active). As for `CCCC(CCC(=O)OC)(C(=O)OCC)c1csc(N)n1` (stereo unspecified), the inhibition was -8.11%. As for `CC1(C)Cc2c(sc(NC(=O)C(=O)NCC3CCCO3)c2C(=O)O)CO1` (stereo unspecified), the inhibition was 2.62%. For the compound `CCn1c(NC(=O)c2nn(C)cc2Br)nc2ccccc21`, the inhibition was -1.42%. In the case of `COc1ccc(-c2cc(=O)oc3cc(OC(C)C(=O)Nc4ccc(CN5CCOCC5)cc4)ccc23)cc1` (stereo unspecified), the inhibition is 15.3%. As for `CCc1ccc(N(CC(=O)NCc2cccnc2)S(=O)(=O)c2ccccc2)cc1`, the inhibition was -18.2%.

Regarding `NC(=O)c1ccc(NC(=O)COC(=O)c2c3c(nc4ccccc24)/C(=C\c2ccc4c(c2)OCO4)CCC3)cc1`, the inhibition was 64% (active). As to `CCCCCC(O)(CCN1CCCCC1)c1ccccc1` (stereo unspecified), the inhibition is -0.734%. For `COc1ccccc1NC(=O)c1cc(N2C(=O)C3C4CCC(C4)C3C2=O)ccc1Cl` (stereo unspecified), the inhibition is -15.7%. Turning to `COc1ccc(C2/C(=C(/O)c3ccc4c(c3)CC(C)O4)C(=O)C(=O)N2Cc2ccncc2)cc1` (stereo unspecified), the inhibition was 1.18%. `CCN1CCN(C(c2cccnc2)c2cc(Cl)c3cccnc3c2O)CC1` (stereo unspecified): the inhibition was 28.1%. Take `CC(C)C(=O)Nc1nnc(SCC(=O)N2C(C)CCCC2C)s1` (stereo unspecified): the inhibition was -1.25%. For `NC(=O)C1CC(=O)N(c2ccc(OCC(=O)NCc3ccccc3)cc2)C1` (stereo unspecified), the inhibition is 1.49%.

`CC(C)(C)n1nnc(CCc2nnn(C(C)(C)C)n2)n1`: the inhibition was -4.02%. With `Cc1ccc(C)c(N2CCN(C(=O)CCCCCn3c(=S)[nH]c4ccc(N5CCOCC5)cc4c3=O)CC2)c1` the figure was 50.8% (active). With `COC(=O)Cc1ccc(Oc2ncc(C(F)(F)F)cc2Cl)cc1`, the inhibition was -5.08%. In the case of `CCCCCCc1cc2cc(-c3nnc(-c4ccccc4)o3)c(=O)oc2cc1O`, the inhibition was 62% (active). Turning to `Cc1ccc(CNCc2ccc3c(c2)OCO3)c(C)c1`, the inhibition was 0.677%. With `C#CCNC(=O)C1=C[C@@H](c2ccccc2)[C@H](CCCO)[C@@H](OCC)O1` the figure was 0.924%. As for `CCn1ccnc1CNC(=O)CC1C(=O)NCCN1CCCc1ccccc1` (stereo unspecified), the inhibition was -0.266%. As for `Cc1cccc(C(=O)Nc2ccccc2-c2nnn(CC(=O)Nc3ccc4c(c3)OCCO4)n2)c1`, the figure is 59.1% (active).

With `C=CCNC(=O)c1ccc2c3n(nc2c1)-c1ccc(C)cc1CO3`, the inhibition is -8.54%. Take `CCCCCCCCCCCCN1C(=O)CSC1c1cccnc1` (stereo unspecified): the inhibition was 49.9% (active). For the compound `CC(=O)N/C(=N/c1nc(C)cc(C)n1)Nc1ccc(F)cc1F`, the inhibition is -6.21%. Turning to `Cc1nnc(SCC(=O)Nn2cnnc2)s1`, the inhibition was 4.69%. Turning to `CCOc1ccc(C(=O)Nc2cc(Cl)ccc2-n2cncn2)cc1OC`, the inhibition was -2.54%. Turning to `Cn1nc(-c2ccccc2)c(CO)c1Sc1ccccc1`, the inhibition was -5.22%. As to `CCOc1ccc2[nH]c(=O)c(CN(CCCO)S(=O)(=O)c3ccc(F)cc3)cc2c1`, the inhibition was 0.803%.

Take `O=C(NCc1ccccc1)C(c1ccco1)N(C(=O)c1csnn1)c1ccccc1F` (stereo unspecified): the inhibition is 1.53%. As to `Cc1ccc(Nc2nc(-c3ccc(O)cc3O)cs2)nc1`, the inhibition is 20.8%. With `O=C(Nc1nnc(C2=COCCO2)o1)c1ccc([N+](=O)[O-])s1`, the inhibition is 63.4% (active). For `CCn1c(SCC(=O)Nc2ccc(S(=O)(=O)Nc3onc(C)c3C)cc2)nnc1-c1ccccc1`, the inhibition is -0.983%.

`Cc1ccc(C(=O)NNC(=O)C(C)Oc2ccc3ccccc3c2)o1` (stereo unspecified): the inhibition is -4.95%. Regarding `CCCC(=O)Nc1nc2ccc(NC(=O)c3c(F)c(F)c(OC)c(F)c3F)cc2s1`, the inhibition is 71.5% (active). Regarding `COC(=O)C1[C@H]2SC(C)(C)C(C(=O)OC)N2C(=O)N1Cc1nc2ccccc2s1` (stereo partly specified), the inhibition was 6.63%.

As for `Cc1nc2ccc(S(=O)(=O)N(C)CC(=O)NC(C)c3ccccc3)cc2s1` (stereo unspecified), the inhibition was -15%. As to `O=C(O)c1cccc(S(=O)(=O)Nc2ccc(O)cc2Sc2nc3ccccc3s2)c1`, the inhibition was 8.92%. In the case of `COc1cccc(NC(=O)CSc2nnc(Cc3ccc(OC)c(OC)c3)o2)c1`, the inhibition was -5.07%. Turning to `Cc1cccc([C@@H]2[C@@H]3C(=O)N(Cc4ccccc4)C(=O)[C@@H]3[C@]3(Cc4ccc(Cl)cc4)C(=O)N(c4cccc(Cl)c4)C(=O)N23)c1`, the inhibition is -2.38%. As to `COC(C/C=C/C(=O)[C@@H](C)OCc1ccccc1)OC`, the inhibition is -2.55%. Take `CCC(NC(=O)C1CCCC1)c1ccc(C)cc1` (stereo unspecified): the inhibition was 5.2%. Turning to `COc1cccc(N2CC(NS(=O)(=O)c3ccc(Cl)cc3)CC2=O)c1` (stereo unspecified), the inhibition was 3.83%. As for `CSc1ncccc1C(=O)NCc1ccccc1Cl`, the inhibition is -1.26%.

As for `Cc1cccc(C(=O)NCCCN(C)CCCNC(=O)c2cccc(C)c2)c1`, the inhibition was -2.44%. As to `Cc1c(CN2CCC(n3nccc3NC(=O)CCc3ccccc3)CC2)cnn1C`, the inhibition was 1.52%. Regarding `C=CCn1c(C23CC4CC(CC(C4)C2)C3)n[nH]c1=S`, the inhibition is 1.54%. With `Cc1ccccc1NC(=O)C1CCCN(C(=O)NCc2ccccc2)C1` (stereo unspecified) the figure was -1.35%. With `Cc1ccccc1NCC(=O)N/N=C\c1ccc([N+](=O)[O-])s1`, the inhibition is 7.47%.
